Sampled rows, rich in hits. Any-hit rate of the full collection: about 3.4%.
Mito fusion yeast = blocks mitochondrial division or promotes mitochondrial fusion | S. cerevisiae fusion-defective mutant growth rescue, CellTiterGlo 48 h | AID 485298 | 320,000 tested, 0.23% active | Potency, µM (top dose mostly 46.1 µM), inactives show at the top dose growth rescue (activation), usual class: activators; also: % of control where 0% means no effect; nearly all actives have a fitted effect of over 45% in size
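Yeast fusion mutant, YPEG (non-fermentable carbon), compound, 48 h at 37C non-permissive; CellTiterGlo added, 10 min RT, luminescence read. Rescued growth = division inhibition.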
KAT2A inh = GCN5L2 (KAT2A) acetyltransferase inhibition; Q92830; GCN5L2 HAT assay, ThioGlo1 CoA-SH fluorescence; AID 504327; 390,000 tested, 0.21% active; Potency, µM (highest dose often 58.9 µM), for inactives: top-dose activity change, negative = inhibition, actives largely listed as inhibitors; also: % is scaled to controls: 0 for no effect and ±100 for the full control effect
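GCN5L2 (20nM final) in 50mM HEPES, 0.1mM EDTA pH 7.5, 0.01% Tween-20 was preincubated 15 min at room temperature with compound, then given ThioGlo1 (50uM), H3(1-25) peptide (75uM) and acetyl-CoA (70uM); CoA-thiol fluorescence (Ex340/Em540) was read at 0 and 20 min.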
VDR inhibitor = inhibitors of human vitamin D receptor; VDR-SRC2-3 peptide fluorescence polarization, 2 h; Potency, µM, for inactives: max response, negative = inhibition, actives largely listed as inhibitors; 400,000 tested, 0.93% active; AID 504847; also: % is scaled to controls: 0 for no effect and ±100 for the full control effect
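Signal is fluorescence polarization, reporting how far test compounds block the interaction of VDR with the SRC2-3 coregulator peptide after a 2 h room-temperature incubation.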
GLS inhibitor = glutaminase GLS (human) inhibition | GLS enzymatic activity, qHTS titration | Potency, µM (titrated, usually from 45.5 µM), for the others: at the top dose activity change, negative = inhibition, most hits filed as inhibitors | 410,000 tested, 0.21% active; also: % is scaled to controls: 0 for no effect and ±100 for the full control effect
Target sequence (O94925 whole entry, looked up): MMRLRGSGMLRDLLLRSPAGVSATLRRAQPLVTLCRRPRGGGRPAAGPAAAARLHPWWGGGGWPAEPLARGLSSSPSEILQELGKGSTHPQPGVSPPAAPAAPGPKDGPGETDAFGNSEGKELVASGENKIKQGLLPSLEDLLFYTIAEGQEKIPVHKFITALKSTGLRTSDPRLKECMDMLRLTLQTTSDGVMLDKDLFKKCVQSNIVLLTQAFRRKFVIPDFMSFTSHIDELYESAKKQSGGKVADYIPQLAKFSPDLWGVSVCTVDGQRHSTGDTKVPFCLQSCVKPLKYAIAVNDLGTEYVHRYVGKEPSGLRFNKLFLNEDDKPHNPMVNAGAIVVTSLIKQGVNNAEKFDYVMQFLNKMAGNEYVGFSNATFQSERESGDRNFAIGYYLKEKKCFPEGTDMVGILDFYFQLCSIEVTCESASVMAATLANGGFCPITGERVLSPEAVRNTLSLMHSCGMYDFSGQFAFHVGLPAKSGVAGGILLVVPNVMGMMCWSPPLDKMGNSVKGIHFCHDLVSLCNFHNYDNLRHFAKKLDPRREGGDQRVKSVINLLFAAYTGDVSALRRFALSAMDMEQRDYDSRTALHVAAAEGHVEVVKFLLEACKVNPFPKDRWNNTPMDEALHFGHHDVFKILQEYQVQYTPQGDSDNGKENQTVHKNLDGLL
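Enzyme dispensed in phosphate buffer (45 mM, pH 8.2, 0.02% Tween-20), compounds pinned in, then 1 mM L-glutamine solution and the glutamate oxidase–HRP–Amplex Red mix added; fluorescence read immediately and again after 30 min at room temperature.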
PKM2 act = activators of human pyruvate kinase M2 | Potency, µM (top dose mostly 57.5 µM), for inactives: at the top dose activation, usual class: activators | purified PKM2, Kinase-Glo ATP luminescence, activation; response scale: 0% is enzyme alone, no compound | 260,000 tested, 0.34% active | P14618; also: % is scaled to controls: 0 for no effect and ±100 for the full control effect; nearly all actives have a fitted effect of over 55% in size
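ATP formation by purified human PK-M2, quantified via coupled luciferase luminescence after 1 h at room temperature with 0.1 mM ADP and 0.5 mM PEP final.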
PLK1 PBD block = blocks phosphopeptide binding to human PLK1 polo-box domain; P53350; Plk1 PBD binding of FITC phosphopeptide, fluorescence polarization; Potency, µM, for inactives: max response, negative = inhibition, most hits filed as inhibitors; 360,000 tested, 2.8% active; also: series mostly up to about 57 µM; % is scaled to controls: 0 for no effect and ±100 for the full control effect; nearly all actives have a fitted effect of over 65% in size
* hit, by the source's call; ? = inconclusive; · = no result given; [ ] = remark or other dose. Calls follow the shape of the dose curve; as a rule, active = well fitted curve in the direction sought with a large enough effect; inconclusive = small, poorly fitted or top-dose-only effect, or another doubt; inactive = no such curve, though single readings can be large; an effect the other way counts as inactive or inconclusive. Potency is read from the fitted curve at half-maximal effect.

SMILES	Mito fusion yeast	KAT2A inh	VDR inhibitor	GLS inhibitor	PKM2 act	PLK1 PBD block
Cc1cc(-c2ccccc2)nc(N(C)NC(=O)c2cccc(C(F)(F)F)c2)c1S(C)(=O)=O	4.3%	-10.2%[0.501 µM]	-10.0%	13.5%	11.4%	29.9µM*
COc1cccc(N2CCN(C(=O)c3cc4c(s3)CCCCC4)CC2)c1	7.5%	-4.0%	-26.8%	-4.6%	·	-2.2%
CCn1c(CSc2nc(C)cs2)nc2cc(S(=O)(=O)N(C)C)ccc21	-2.8%	-5.7%	5.5%	0.3%	-0.5%	26.7µM*
O=C(CN1C(=O)NC(c2ccccc2)(c2ccccc2)C1=O)N1CCOCC1	-4.8%	-11.8%	11.0%	-9.9%	·	4.0%
O=S(=O)(Nc1ccc(-c2ccc3nncn3n2)cc1)c1ccccc1Cl	7.2%	-11.7%	-8.4%	0.0%	·	1.0%
O=C(NCc1cccnc1)c1ccc(Cl)c(S(=O)(=O)N2CCOCC2)c1	3.5%	-15.1%	-21.2%	0.3%	·	2.7%
CCc1nc2oc(C(=O)c3ccccc3)c(N)c2c2c1COC(C)(C)C2	3.9%	-1.7%	2.3%	-10.5%	0.3%	-5.2%
CCn1cc([N+](=O)[O-])c(C(=O)N2N=C(c3ccc(O)c(OC)c3)CC2c2ccccc2O)n1 (stereo unspecified)	·	-8.3%	-14.5%	25.2%	17.8µM*	-13.0%
O=C(O)/C=C\C(=O)Nc1cccc(C(=O)Nc2cccc(O)c2)c1	-2.6%	10.4%	5.1%	-14.4%	2.6%	23.8µM*
CCc1cc2c(SCC(=O)NC3CCCC3)ncnc2s1	·	·	·	-8.0%	·	-1.8%
CC1(C)C(OC(=O)CCC(=O)O)CC[C@]2(C)C1CC[C@@]1(C)C2C(=O)C=C2[C@@H]3C[C@@](C)(C(=O)O)CC[C@]3(C)CCC21C (stereo partly specified)	·	17.6%	?	·	·	·
[O-][n+]1cccc(CO)c1	·	-4.2%	3.4%	-0.1%	·	·
O=C1S/C(=C\c2ccc(O)c([N+](=O)[O-])c2)C(=O)N1Cc1cccc([N+](=O)[O-])c1	3.2%	?	-27.7%	15.6%	-1.2%	23.8µM*
CN(C1CCCCC1)S(=O)(=O)c1ccc(C(=O)O)cc1	-1.9%	2.3%	-3.6%	6.6%	1.5%	-4.1%
CCc1sc(C(=O)N(CCOC)c2c(N)n(Cc3ccccc3)c(=O)[nH]c2=O)cc1C	·	·	·	0.0%	·	-10.8%
CCCCc1nnc(NC(=O)CSc2nc(O)c(Cc3ccccc3)c(=O)[nH]2)s1	5.4%	-1.3%	-3.5%	-2.1%	6.0%	26.7µM*
Cc1cc(C)cc(-n2c(SCC(=O)NC3CCCCC3)nc3c([nH]c4ccccc43)c2=O)c1	·	8.4%	2.0%	4.4%	·	·
Cc1ccc(S(=O)(=O)NCCCC(=O)N2CCC(C)CC2)cc1	1.3%	-4.1%	-19.1%	8.7%	-2.6%	-1.9%
O=C(c1cccs1)N(Cc1ccco1)Cc1cc2ccccc2[nH]c1=O	2.2%	-9.9%	-23.7%	8.9%	22.4µM*	26.7µM*
CC1CCCC(NC(=O)CCC(=O)N2CCOc3ccccc32)C1C (stereo unspecified)	3.0%	0.6%	?	33.5%	·	15µM*
Cc1ccsc1CNC(=O)C1(C)CCN1C(=O)C(C)C (stereo unspecified)	·	·	·	-11.9%	·	-0.1%
COc1ccc2nc(Cl)c(C3CC(c4ccco4)=NN3C(=O)CCC(=O)O)cc2c1 (stereo unspecified)	-1.7%	-4.9%	-7.1%	7.8%	4.9%	-9.7%
COC(=O)C(C(C)=O)C1=C/C(=N\S(=O)(=O)c2ccc(C)cc2)c2ccccc2C1=O (stereo unspecified)	-5.4%	-4.9%	3.7%	52.5%	29.6%	28.2µM*
CC(C)CN(C(=O)COC(=O)c1ccc2c(c1)OCO2)c1c(N)n(Cc2ccccc2)c(=O)[nH]c1=O	-0.3%	-14.5%	-12.3%	6.1%	·	-8.9%
C=CCn1c(SCC(=O)c2ccc(CNC(C)=O)o2)nc2scc(C3CC3)c2c1=O	-3.1%	-16.4%	-14.8%	-14.7%	18.3%	29.9µM*
SMILES	Mito fusion yeast	KAT2A inh	VDR inhibitor	GLS inhibitor	PKM2 act	PLK1 PBD block
COc1ccc(NC(=O)C2C3C=CC4(O3)C2C(=O)N(CCN2CCCCC2)C4C(=O)NC2CCCC(C)C2C)cc1 (stereo unspecified)	31.6µM*	0.0%	13.8%	5.8%	-3.1%	-2.6%
CCN1CCN(C(=S)c2ccc(SC)cc2)CC1	1.3%	-4.5%	?	0.8%	0.5%	18.9µM*
Cc1csc2c(N3CCN(C(=O)Nc4ccc(OC(F)(F)F)cc4)CC3)ncnc12	-15.8%	-7.7%	5.8%	-11.6%	3.1%	-7.7%
Cc1cccc(-n2cnc(C(=O)NC3CCCCCC3)c2)n1	6.5%	-5.0%	-1.8%	-19.1%	-6.1%	23.8µM*
COc1cc(CCC(=O)OCC(=O)Nc2ccc(C)cc2Cl)cc(OC)c1OC	-4.3%	-3.3%	-10.0%	-6.5%	-1.0%	-9.5%
Cc1ccc(-c2nc(CNC(=O)c3ccco3)cs2)cc1	-1.5%	-7.2%	-12.5%	3.0%	14.6%	-22.3%
N#Cc1ccc(CS(=O)(=O)c2nnnn2-c2ccccc2)cc1	·	·	44.7µM*	·	·	·
CC[C@@H](C)[C@@H](CO)NC(=O)[C@H]1O[C@@H](n2cnc3c(N)ncnc32)[C@H](O)[C@@H]1O	·	·	·	1.7%	·	-3.7%
O=C(ONC1=NCCCCC1)c1cccc([N+](=O)[O-])c1	1.4%	-2.3%	-7.4%	22.4µM*	-1.2%	-9.0%
COc1cccc(NC(=O)CSc2ncc(S(=O)(=O)c3ccccc3)c(=O)[nH]2)c1	-11.3%	0.4%	-29.1%	59.5%	-2.0%	26.7µM*
COc1ccc(S(=O)(=O)N2CCN(C(=O)C3COc4ccccc4O3)CC2)cc1 (stereo unspecified)	-0.5%	?	3.6%	?	·	10.6µM*
COc1cc(C=C2C(=O)c3ccccc3C2=O)cc(OC)c1	1.6%	-21.6%	?	5.7%	?	1.06µM*
COc1ccc(NC(=O)c2nnn(CC(=O)Nc3ccc4c(c3)OCO4)c2N)cc1OC	-10.9%	-8.3%	4.0%	-11.1%	·	-5.5%
Cc1c(CC(=O)N2CCN(C(=O)C3COc4ccccc4O3)CC2)c(=O)oc2cc(O)c(Cl)cc12 (stereo unspecified)	4.4%	?	3.3%	7.0%	0.4%	-4.9%
CC1CCc2c(sc3ncnc(SCC(=O)c4ccccc4)c23)C1 (stereo unspecified)	-3.4%	0.8%	0.9%	-1.3%	-10.3%	13.4µM*
COc1ccc(NC(=O)COc2ccc(C(=O)OCC(=O)N(C(C)C)C(C)C)cc2OC)cc1	-1.2%	-5.1%	-8.1%	4.5%	·	23.8µM*
COC(=O)Nc1sc2c(c1C(=O)N1CCOCC1)CCC(C)C2 (stereo unspecified)	-1.5%	-0.2%	?	1.4%	7.9%	26.7µM*
c1ccc(CCc2nn3c(C4COc5ccccc5O4)nnc3s2)cc1 (stereo unspecified)	18.5%	-16.5%	-76.8%	?	4.5%	23.8µM*
CCNC(=O)COc1ccc(/C=C2\COc3ccccc3C2=O)cc1OC	-22.5%	-5.7%	35.5µM*	-0.4%	-5.2%	-22.3%
CCOC(=O)c1ccc(C(=S)N2CCCC2)cc1	-8.0%	-5.5%	-8.0%	-24.9%	·	7.52µM*
